High-throughput results as filed in PubChem BioAssay.
ERG-DNA inh: inhibitors of human ERG Ets domain-DNA interaction | fluorescence polarization, His-ERG Ets domain / labelled DNA | Potency, µM (series often up to 76.9 µM), without a hit: at the top dose FP activity, negative = inhibition, most hits filed as inhibitors | actives 0.028% (n = 370,000) | AID 624246; active = well fitted inhibition curve with a large enough effect in the polarisation, with a control signal flat; inconclusive = small, poorly fitted or top-dose-only effect, or effect the other way, or a change in a side signal; inactive = no such curve, though single readings can be large or run the other way; the % refers to the polarisation;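 also: polarization taken with two DNA probes labelled with fluorescein and Texas red; % of control where 0% means no effect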
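His-tagged ERG Ets domain (1 uM in the protein solution; 300mM KCl, 50mM Tris-HCl, 1mM EDTA, 1mM DTT, pH 7.5) received compound, then a probe mix of 5 nM fluorescein-DNA and 100nM Texas-615-DNA. Fluorescence polarization was read for both dyes.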
mIDH1 inhibitor: blocks human mutant IDH1 R132H enzyme; O75874; IDH1-R132H enzyme, NADPH consumption, diaphorase/resazurin fluorescence; Potency, µM (series often up to 76.6 µM), for the others: at the highest dose activity change, negative = inhibition, usual class: inhibitors; actives 0.093% (n = 390,000); also: % is scaled to controls: 0 for no effect and ±100 for the full control effect; nearly all actives have a fitted effect of over 65% in size
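IDH1-R132H (0.5 ug/mL) preincubated 30 min with compound, then NADPH (0.016 mM) and alpha-KG (2 mM) added; 80 min at RT, pH 7.5. Remaining NADPH coupled via diaphorase/resazurin to fluorescence (540/590 nm); concentration-response curves normalized to no-enzyme control.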
Apoferritin bind: candidate novel general anesthetic via apoferritin binding; apoferritin/1-aminoanthracene competitive binding, fluorescence; Potency, µM (highest dose often 77.5 µM), for the others: top-dose activity change, negative = displacement, hits mostly inhibitors; P02791; actives 0.074% (n = 350,000); AID 485281; also: % is scaled to controls: 0 for no effect and ±100 for the full control effect; nearly all actives have a fitted effect of over 20% in size
Target sequence (P02791 2-175 limits assumed): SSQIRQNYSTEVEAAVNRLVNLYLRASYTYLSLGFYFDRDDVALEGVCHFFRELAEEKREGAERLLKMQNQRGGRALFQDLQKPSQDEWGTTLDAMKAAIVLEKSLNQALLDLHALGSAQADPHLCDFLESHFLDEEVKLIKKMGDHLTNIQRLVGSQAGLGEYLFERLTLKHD
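Apoferritin-based anesthetic binding model; compound displacement of fluorescent 1-AMA measured as endpoint fluorescence after 10 minutes at room temperature, scaled to free-ligand and complex controls.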
TSG101-PTAP inh: blocks PTAP/TSG101 interaction to inhibit HIV-1 budding | Q99816 | Fluorescence polarization, FITC-PTAP peptide / Tsg101 binding | Potency, µM (titrated, usually from 115 µM), without a hit: top-dose activity change, negative = inhibition, most hits filed as inhibitors | 340,000 tested, under 10 active | AID 493005; active = well fitted inhibition curve with a large enough effect in the main read-out, with a control signal flat, not every such curve was filed as active; inconclusive = small, poorly fitted or top-dose-only effect, or effect the other way, or a change in a side signal; inactive = no such curve, though single readings can be large or run the other way; also: % of control where 0% means no effect
Target sequence (Q99816 whole entry, looked up): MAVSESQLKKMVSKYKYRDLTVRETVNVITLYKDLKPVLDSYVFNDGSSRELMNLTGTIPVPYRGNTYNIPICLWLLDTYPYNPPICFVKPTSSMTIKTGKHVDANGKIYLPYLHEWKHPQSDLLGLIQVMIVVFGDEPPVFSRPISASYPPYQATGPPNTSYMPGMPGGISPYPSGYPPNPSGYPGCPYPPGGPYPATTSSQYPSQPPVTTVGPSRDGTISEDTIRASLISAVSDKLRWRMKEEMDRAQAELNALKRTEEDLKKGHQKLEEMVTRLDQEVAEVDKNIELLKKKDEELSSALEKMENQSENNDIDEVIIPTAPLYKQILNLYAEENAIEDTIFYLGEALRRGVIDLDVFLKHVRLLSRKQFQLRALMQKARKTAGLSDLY
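Steps: Tsg101 binding domain dispensed (10 uM final), compounds pinned in DMSO, FITC-labeled PTAP-motif peptide added (50 nM final); after 20 min binding at room temperature, polarization measured.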
* marks the source's active call; other numbers are inactive results; ? = inconclusive; · = no result shown; [ ] = dose if it differs, or a comment. This is a sample that favours compounds with a hit; in the whole collection about 0.18% have one here. Unless noted, calls follow the shape of the dose curve; as a rule, active = well fitted inhibition curve with a large enough effect; inconclusive = small, poorly fitted or top-dose-only effect; inactive = no such curve, though single readings can be large or run the other way. Potency is read from the fitted curve at half-maximal effect.

SMILES	ERG-DNA inh	mIDH1 inhibitor	Apoferritin bind	TSG101-PTAP inh
COc1ccc(C(=O)Nc2cc3c(cc2N2CCCCC2)n(C)c(=O)n3C)cc1OC	1.7%	46.5µM*	4.4%	-7.4%
Cn1nnnc1SCCNCc1ccc(OCc2ccc(Cl)cc2)cc1	2.0%	7.1%	28.2µM*	·
COc1cccc(C2c3c(-c4ccccc4O)n[nH]c3C(=O)N2Cc2cccnc2)c1 (centres undefined)	-11.4%	-16.0%	-18.1%	·
Cc1cc(O)ccc1N=Cc1c(C(F)(F)F)[nH][nH]c1=O	6.31µM*	-2.2%	?	-2.0%
COCCCNc1c2c3c(cccc3[nH]c1=O)C(=O)c1ccccc1-2	7.08µM*	-9.6%	480.2%	?
CC(C)CC(=O)Nc1ccc(Nc2ccccc2)cc1	2.3%	6.6%	?	-4.7%
Cc1cc2oc3ccc(NCCCn4ccnc4)cc3c(=O)c2cc1C	17.8µM*	3.4%[38.3 µM]	·	?
CN(C)c1ccc(/C=C/c2ccc3c4ccccc4ccc3[n+]2-c2ccccc2)cc1	149.6%	29.3µM*	?	-0.5%
CCOC(=O)C1CCN(C(=O)CSc2c3c(nc4ccccc24)CCC3)CC1	12.6%	10.3%	-13.8%	0.1%
CC(=O)c1ccc(OCc2cc(C(=O)N3CCCCCCC3)no2)cc1	-4.4%	3.5%	5.01µM*	-0.9%
CC1CCCN(C(=O)COc2ccc(Nc3ccccc3)cc2)C1 (centres undefined)	-2.3%	5.6%	17.8µM*	0.2%
O=S(=O)(Nc1ccc2c(c1)CCC2)c1cccs1	5.0%	-1.7%	11.2µM*	-1.0%
CC1CCCC(NC(=O)Cn2cc([N+](=O)[O-])ccc2=O)C1C (centres undefined)	-3.6%	-2.1%	·	-2.4%
NC(=O)c1ccc(NC(=O)CSc2nnc(C3CCCCC3)n2N)cc1	-5.0%	-8.8%	-1.7%	-1.1%
CC(C)(C)c1ccc(NC(=O)COc2ccc(-n3ccnc3)cc2)cc1	3.5%	9.6%	28.2µM*	-7.7%
COc1cc(C2c3c(-c4cc(C)ccc4O)n[nH]c3C(=O)N2Cc2cccnc2)cc(OC)c1OC (centres undefined)	2.6%	9.0%	-1.6%	·
CC1CCCN(S(=O)(=O)c2ccc(NC(=O)c3cccc(-n4cnnn4)c3)cc2)C1 (centres undefined)	-13.3%	-2.5%	14.1µM*	-2.9%
Cc1cc2oc3ccc(NCCCN4CCOCC4)cc3c(=O)c2cc1C	-4.5%	2.9%	·	0.0%
CN1\C(=C/C=C/C=C/C=[N+](C)C)C(C)(C)c2ccccc21	·	46.5µM*	?	50.4%
N#Cc1c(Sc2ncc(C(F)(F)F)cc2Cl)nsc1C/C=N\OCc1ccccc1Br	18.8%	-1.4%	14.1µM*	-4.9%
COc1ccc(-c2cc3ccc(F)cc3cn2)cc1	8.4%	27.2%	·	·
CSCCC(NS(=O)(=O)c1ccc(Cl)cc1)C(=O)OCC(=O)N(C(C)C)C(C)C (centres undefined)	-1.2%	4.2%	-10.4%	-3.4%
O=C(O)/C=C\c1ccccc1Oc1ccc(F)cc1	2.6%	-7.4%	1.7%	-0.5%
O=C(NCC(=O)N1CCN(C(c2ccccc2)c2ccccc2)CC1)c1ccc(Br)o1	18.6%	7.6%	-4.9%	2.5%
CCn1c(SCC(=O)NCc2ccc3c(c2)OCO3)nc2c(c1=O)SCC2	10.0%	11.3%	-8.4%	-2.3%
SMILES	ERG-DNA inh	mIDH1 inhibitor	Apoferritin bind	TSG101-PTAP inh
S=C1NC(c2ccccc2)=CC(c2ccccc2)N1 (centres undefined)	9.7%	0.2%	-9.3%	-5.6%
CCn1c(=O)n(CC)c2cc(N3CCCC3)c(NC(=O)c3ccccc3OC)cc21	-2.7%	-13.0%	-3.7%	-1.3%
Nc1c2c(nc3cccc(Cl)c13)N(c1ccccc1)CC2	6.0%	-0.7%	3.5%	-0.9%
CCn1c(SCC(=O)Nc2sc3c(c2C#N)CCCC3)nnc1-c1ccco1	5.6%	4.9%	?	-7.8%
CC(C)CC(=O)NC(=S)Nc1ccc(Cl)cn1	-1.3%	-5.2%	-10.6%	-7.1%
COc1cc(CNCCNC(=O)c2nonc2N)ccc1OCc1ccc(Cl)cc1	-4.0%	0.0%	12.6µM*	0.4%
COc1ccc(CN(C(=O)Cc2c[nH]c3ccccc23)C(C(=O)NC2CCCCC2)c2ccc(C)o2)cc1 (centres undefined)	-7.4%	-17.3%	-9.6%	-1.4%
Cc1cccc(CN2C(=O)/C(=C\c3ccc(C(=O)NCCN4CCOCC4)cc3)Sc3ccccc32)c1	1.1%	-7.5%	-15.8%	-5.1%
O=C(Cn1sc2ccccc2c1=O)NC12CC3CC(CC(C3)C1)C2	-2.2%	2.0%	15.8µM*	-0.3%
